Measurements as given in the supplement of paper PMC10849652.
Targets with a hit are over-represented here; the source holds about 8,800 in all. About 0.5% of all pairs of compound and target were hits. Values without a mark were called inactive.

How the values were obtained:
Assay in all cases: log2 fold change, soluble protein after heating vs DMSO (PISA); higher = thermal stabilisation; K562 lysate, 10 uM; active = over 0.2 and 3.5 SD of the protein, either way, in both replicates (recomputed)
alvocidib = compound: CN1CC[C@H](c2c(O)cc(O)c3c(=O)cc(-c4ccccc4Cl)oc23)[C@H](O)C1 [alvocidib]
How it was run: (§1)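 Log-two fold change in thermal stability relative to solvent controls is reported from duplicates. For each sample, crude K562 extract from dounce-homogenised pellets in PBS pH 7.4 with 1 mM MgCl2, at 1 mg/mL protein, was treated with 10 μM compound for 30 min. Aliquots heated for 3 min across 48°C-58°C were pooled, brought to 0.5% NP-40 at 4°C and cleared at 21,000xg for 90 min. The supernatant was quantified by TMTpro 16plex LC-MS/MS with channel sums equalised.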

Tubastatin A = compound: CN1CCc2c(c3ccccc3n2Cc2ccc(C(=O)NO)cc2)C1 [Tubastatin A]
How it was run: as §1

[1] = compound: CNC(=O)C1=CC=CC=C1NC2=NC(=NC=C2Cl)NC3=C(C=C(C=C3)N4CCOCC4)OC
How it was run: as §1

defactinib = compound: CNC(=O)c1ccc(Nc2ncc(C(F)(F)F)c(NCc3nccnc3N(C)S(C)(=O)=O)n2)cc1 [defactinib]
How it was run: as §1

[2] = compound: CNc1nc(-c2ccc3c(N)n[nH]c3c2)cc(N2C[C@@H](C(=O)NC3CCCCC3)CC[C@H]2C)n1
How it was run: as §1

encorafenib = compound: COC(=O)N[C@@H](C)CNc1nccc(-c2cn(C(C)C)nc2-c2cc(Cl)cc(NS(C)(=O)=O)c2F)n1 [encorafenib]
How it was run: as §1

[3] = compound: COC(=O)[C@H](CCSC)NC(=O)C1=C(C=C(C=C1)NC[C@H](CS)N)C2=CC=CC=C2
How it was run: as §1

alisertib = compound: COc1cc(Nc2ncc3c(n2)-c2ccc(Cl)cc2C(c2c(F)cccc2OC)=NC3)ccc1C(=O)O [alisertib]
How it was run: as §1

[4] = compound: COc1cc2nc(-c3cc(F)ccc3O)nc(N[C@@H]3CNC[C@H]3C(C)(C)O)c2cc1OC
How it was run: as §1

lapatinib = compound: CS(=O)(=O)CCNCc1ccc(-c2ccc3ncnc(Nc4ccc(OCc5cccc(F)c5)c(Cl)c4)c3c2)o1 [lapatinib]
How it was run: as §1

pictilisib = compound: CS(=O)(=O)N1CCN(Cc2cc3nc(-c4cccc5[nH]ncc45)nc(N4CCOCC4)c3s2)CC1 [pictilisib]
How it was run: as §1

crizotinib = compound: C[C@@H](Oc1cc(-c2cnn(C3CCNCC3)c2)cnc1N)c1c(Cl)ccc(F)c1Cl [crizotinib]
How it was run: as §1

[5] = compound: C[C@H](C1=CC=C(C=C1)C(=O)NC2=C3C=CNC3=NC=C2)N
How it was run: as §1

duvelisib = compound: C[C@H](Nc1ncnc2nc[nH]c12)c1cc2cccc(Cl)c2c(=O)n1-c1ccccc1 [duvelisib]
How it was run: as §1

gandotinib = compound: Cc1cc(Nc2cc(CN3CCOCC3)c3nc(C)c(Cc4ccc(Cl)cc4F)n3n2)n[nH]1 [gandotinib]
How it was run: as §1

tozasertib = compound: Cc1cc(Nc2cc(N3CCN(C)CC3)nc(Sc3ccc(NC(=O)C4CC4)cc3)n2)n[nH]1 [tozasertib]
How it was run: as §1

doramapimod = compound: Cc1ccc(-n2nc(C(C)(C)C)cc2NC(=O)Nc2ccc(OCCN3CCOCC3)c3ccccc23)cc1 [doramapimod]
How it was run: as §1

bafetinib = compound: Cc1ccc(NC(=O)c2ccc(CN3CC[C@H](N(C)C)C3)c(C(F)(F)F)c2)cc1Nc1nccc(-c2cncnc2)n1 [bafetinib]
How it was run: as §1

[6] = compound: Cc1cccc(CC(=O)N2CCc3c2ccc(-c2cn(C)c4ncnc(N)c24)c3F)n1
How it was run: as §1

gefitinib = compound: COc1cc2ncnc(Nc3ccc(F)c(Cl)c3)c2cc1OCCCN1CCOCC1 [gefitinib]
How it was run: as §1

Sequence of UniProt P48147 (P48147 whole entry, looked up): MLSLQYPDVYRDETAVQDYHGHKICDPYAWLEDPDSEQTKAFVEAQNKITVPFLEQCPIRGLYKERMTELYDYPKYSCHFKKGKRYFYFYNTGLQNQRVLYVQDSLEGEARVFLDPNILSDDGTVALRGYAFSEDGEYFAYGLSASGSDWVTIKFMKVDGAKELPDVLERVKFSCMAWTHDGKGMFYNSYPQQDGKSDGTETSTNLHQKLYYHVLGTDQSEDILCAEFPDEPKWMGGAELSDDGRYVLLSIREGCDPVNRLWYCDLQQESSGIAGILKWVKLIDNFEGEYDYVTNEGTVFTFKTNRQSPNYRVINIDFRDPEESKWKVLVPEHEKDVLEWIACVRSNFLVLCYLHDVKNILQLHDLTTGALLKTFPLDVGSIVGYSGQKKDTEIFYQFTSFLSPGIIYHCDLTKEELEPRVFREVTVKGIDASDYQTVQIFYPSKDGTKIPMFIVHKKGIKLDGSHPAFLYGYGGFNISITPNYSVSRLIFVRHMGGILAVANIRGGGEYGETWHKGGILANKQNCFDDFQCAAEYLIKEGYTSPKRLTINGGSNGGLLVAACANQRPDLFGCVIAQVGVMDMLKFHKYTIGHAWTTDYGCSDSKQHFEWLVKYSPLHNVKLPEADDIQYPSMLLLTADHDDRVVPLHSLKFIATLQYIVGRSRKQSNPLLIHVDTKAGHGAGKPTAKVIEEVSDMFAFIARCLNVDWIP
Sequence of UniProt Q96CD2 (Q96CD2 whole entry, looked up): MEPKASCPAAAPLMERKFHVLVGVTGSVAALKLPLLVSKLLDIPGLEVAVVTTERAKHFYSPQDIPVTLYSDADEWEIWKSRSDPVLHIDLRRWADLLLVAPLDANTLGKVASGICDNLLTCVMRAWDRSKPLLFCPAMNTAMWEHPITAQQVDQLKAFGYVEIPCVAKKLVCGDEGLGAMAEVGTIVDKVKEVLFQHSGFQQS
Sequence of UniProt P48736 (P48736 whole entry, looked up): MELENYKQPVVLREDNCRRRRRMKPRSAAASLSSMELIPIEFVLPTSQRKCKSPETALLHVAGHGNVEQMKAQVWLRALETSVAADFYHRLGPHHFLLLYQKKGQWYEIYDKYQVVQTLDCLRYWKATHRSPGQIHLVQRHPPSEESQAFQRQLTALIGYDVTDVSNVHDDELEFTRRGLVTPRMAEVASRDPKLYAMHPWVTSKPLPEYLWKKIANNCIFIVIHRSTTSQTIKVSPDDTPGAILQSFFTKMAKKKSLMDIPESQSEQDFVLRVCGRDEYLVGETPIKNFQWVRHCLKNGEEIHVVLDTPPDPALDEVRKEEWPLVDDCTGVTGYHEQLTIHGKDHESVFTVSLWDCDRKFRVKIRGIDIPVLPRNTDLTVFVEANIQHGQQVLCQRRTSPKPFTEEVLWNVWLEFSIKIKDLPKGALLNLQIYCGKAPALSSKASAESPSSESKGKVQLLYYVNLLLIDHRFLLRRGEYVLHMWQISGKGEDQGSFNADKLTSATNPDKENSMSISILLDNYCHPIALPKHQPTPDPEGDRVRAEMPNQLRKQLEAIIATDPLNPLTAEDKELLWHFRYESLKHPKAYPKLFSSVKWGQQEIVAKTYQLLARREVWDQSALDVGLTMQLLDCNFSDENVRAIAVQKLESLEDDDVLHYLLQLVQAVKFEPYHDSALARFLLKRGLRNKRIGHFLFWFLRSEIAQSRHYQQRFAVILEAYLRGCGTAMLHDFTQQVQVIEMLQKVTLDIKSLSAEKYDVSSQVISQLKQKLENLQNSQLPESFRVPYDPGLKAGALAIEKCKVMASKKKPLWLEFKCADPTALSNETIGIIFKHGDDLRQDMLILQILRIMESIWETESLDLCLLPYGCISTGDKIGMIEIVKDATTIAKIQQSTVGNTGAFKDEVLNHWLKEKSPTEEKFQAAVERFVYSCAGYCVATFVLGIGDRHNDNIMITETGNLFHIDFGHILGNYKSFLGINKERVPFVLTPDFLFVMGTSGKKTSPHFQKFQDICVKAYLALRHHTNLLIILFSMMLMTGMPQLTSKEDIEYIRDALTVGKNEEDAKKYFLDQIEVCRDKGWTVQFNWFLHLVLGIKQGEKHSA
Sequence of UniProt Q8N4L2 (Q8N4L2 whole entry, looked up): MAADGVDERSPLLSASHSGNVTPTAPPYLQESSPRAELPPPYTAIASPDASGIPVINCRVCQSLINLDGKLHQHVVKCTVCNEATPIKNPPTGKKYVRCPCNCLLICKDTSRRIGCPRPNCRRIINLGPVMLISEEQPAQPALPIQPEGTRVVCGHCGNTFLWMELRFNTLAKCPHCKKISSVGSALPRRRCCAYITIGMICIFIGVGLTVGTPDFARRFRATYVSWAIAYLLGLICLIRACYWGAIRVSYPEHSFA
Sequence of UniProt Q96I23 (Q96I23 whole entry, looked up): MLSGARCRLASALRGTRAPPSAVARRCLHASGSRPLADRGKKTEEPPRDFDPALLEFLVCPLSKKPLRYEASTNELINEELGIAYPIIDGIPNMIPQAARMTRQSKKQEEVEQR
Sequence of UniProt Q9H2H8 (Q9H2H8 whole entry, looked up): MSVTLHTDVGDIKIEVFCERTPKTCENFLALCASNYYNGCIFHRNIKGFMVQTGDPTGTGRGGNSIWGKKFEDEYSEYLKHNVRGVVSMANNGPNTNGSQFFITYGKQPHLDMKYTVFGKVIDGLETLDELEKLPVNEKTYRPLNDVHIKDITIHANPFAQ
Sequence of UniProt P78356 (P78356 whole entry, looked up): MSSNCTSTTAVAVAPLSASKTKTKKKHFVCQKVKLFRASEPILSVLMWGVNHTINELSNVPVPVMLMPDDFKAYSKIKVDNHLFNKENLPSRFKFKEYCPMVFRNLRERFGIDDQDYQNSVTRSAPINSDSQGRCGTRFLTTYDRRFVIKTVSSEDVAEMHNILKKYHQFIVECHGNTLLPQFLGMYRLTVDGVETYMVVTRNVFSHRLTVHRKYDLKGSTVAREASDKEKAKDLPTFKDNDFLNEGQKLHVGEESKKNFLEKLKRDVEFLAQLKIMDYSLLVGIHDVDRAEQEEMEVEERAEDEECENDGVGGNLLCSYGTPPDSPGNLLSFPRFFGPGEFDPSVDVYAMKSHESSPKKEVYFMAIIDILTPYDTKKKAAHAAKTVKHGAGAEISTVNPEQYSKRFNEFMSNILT
Sequence of UniProt Q969Q6 (Q969Q6 whole entry, looked up): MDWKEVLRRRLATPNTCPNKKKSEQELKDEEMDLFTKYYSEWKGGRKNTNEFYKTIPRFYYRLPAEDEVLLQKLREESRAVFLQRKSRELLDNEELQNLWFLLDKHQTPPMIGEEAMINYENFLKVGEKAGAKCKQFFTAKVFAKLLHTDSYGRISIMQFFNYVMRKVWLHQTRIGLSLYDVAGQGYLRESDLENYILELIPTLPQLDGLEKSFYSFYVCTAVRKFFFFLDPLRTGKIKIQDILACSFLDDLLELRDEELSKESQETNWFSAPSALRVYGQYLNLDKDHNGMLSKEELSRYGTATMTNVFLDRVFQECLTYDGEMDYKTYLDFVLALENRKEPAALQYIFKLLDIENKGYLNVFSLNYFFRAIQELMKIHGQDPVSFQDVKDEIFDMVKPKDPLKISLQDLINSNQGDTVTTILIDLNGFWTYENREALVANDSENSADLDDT
Sequence of UniProt Q16816 (Q16816 whole entry, looked up): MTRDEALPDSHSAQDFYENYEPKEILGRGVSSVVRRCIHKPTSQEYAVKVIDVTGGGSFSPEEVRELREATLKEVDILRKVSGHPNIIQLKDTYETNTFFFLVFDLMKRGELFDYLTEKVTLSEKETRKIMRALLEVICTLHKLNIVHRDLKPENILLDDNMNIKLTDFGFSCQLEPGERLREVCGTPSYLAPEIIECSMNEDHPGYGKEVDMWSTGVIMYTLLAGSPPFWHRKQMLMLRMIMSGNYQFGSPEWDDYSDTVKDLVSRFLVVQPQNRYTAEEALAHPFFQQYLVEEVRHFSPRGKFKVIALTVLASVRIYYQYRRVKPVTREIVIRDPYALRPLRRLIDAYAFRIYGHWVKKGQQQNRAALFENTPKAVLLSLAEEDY
Sequence of UniProt O00329 (O00329 whole entry, looked up): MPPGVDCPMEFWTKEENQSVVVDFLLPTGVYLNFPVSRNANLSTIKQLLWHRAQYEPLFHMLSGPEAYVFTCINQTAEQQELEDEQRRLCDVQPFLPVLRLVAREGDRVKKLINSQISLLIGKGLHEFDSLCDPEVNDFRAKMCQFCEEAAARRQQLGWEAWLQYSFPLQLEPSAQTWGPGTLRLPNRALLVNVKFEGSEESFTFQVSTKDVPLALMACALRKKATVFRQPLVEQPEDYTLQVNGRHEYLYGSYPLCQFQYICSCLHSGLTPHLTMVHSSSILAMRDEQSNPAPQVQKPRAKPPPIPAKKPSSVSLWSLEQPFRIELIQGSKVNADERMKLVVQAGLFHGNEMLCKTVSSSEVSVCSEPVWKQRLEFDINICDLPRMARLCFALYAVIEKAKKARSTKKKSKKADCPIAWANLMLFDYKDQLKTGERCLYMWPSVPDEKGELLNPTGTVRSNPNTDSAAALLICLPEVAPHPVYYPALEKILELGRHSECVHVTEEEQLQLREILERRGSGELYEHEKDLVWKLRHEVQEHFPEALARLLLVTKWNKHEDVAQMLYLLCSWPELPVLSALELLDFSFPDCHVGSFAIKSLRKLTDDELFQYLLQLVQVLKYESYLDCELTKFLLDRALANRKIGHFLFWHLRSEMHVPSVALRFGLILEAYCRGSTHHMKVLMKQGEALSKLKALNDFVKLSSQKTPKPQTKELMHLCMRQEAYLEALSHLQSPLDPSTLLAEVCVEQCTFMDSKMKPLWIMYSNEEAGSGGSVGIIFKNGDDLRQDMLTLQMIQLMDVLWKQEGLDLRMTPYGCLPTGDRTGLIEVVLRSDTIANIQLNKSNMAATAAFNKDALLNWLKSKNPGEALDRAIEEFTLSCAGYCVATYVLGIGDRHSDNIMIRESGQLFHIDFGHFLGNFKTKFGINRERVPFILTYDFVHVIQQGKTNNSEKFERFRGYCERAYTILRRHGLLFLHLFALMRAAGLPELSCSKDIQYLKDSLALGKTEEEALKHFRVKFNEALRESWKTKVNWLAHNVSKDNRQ

Target | log2 fold change (alvocidib) | log2 fold change (Tubastatin A) | log2 fold change [1] | log2 fold change (defactinib) | log2 fold change [2] | log2 fold change (encorafenib) | log2 fold change [3] | log2 fold change (alisertib) | log2 fold change [4] | log2 fold change (lapatinib) | log2 fold change (pictilisib) | log2 fold change (crizotinib) | log2 fold change [5] | log2 fold change (duvelisib) | log2 fold change (gandotinib) | log2 fold change (tozasertib) | log2 fold change (doramapimod) | log2 fold change (bafetinib) | log2 fold change [6] | log2 fold change (gefitinib)
PRKDC (UniProt P78527) | -0.06 | -0.114 | -0.002 | 0.033 | -0.03 | -0.022 | -0.035 | 0.012 | -0.003 | -0.032 | 0.155 | -0.026 | -0.088 | 0.298 | 0.132 | -0.03 | -0.038 | -0.146 | -0.074 | –
PICALM (UniProt H0YEH1) | -0.206 | 0.126 | 0.098 | 0.006 | 0 | -0.038 | 0.098 | 0.049 | -0.042 | 0.046 | 0.016 | -0.086 | -0.47 (active) | -0.075 | 0.238 | 0.152 | 0.274 | 0.018 | 0.335 (active) | -0.036
PREP (UniProt P48147) | 0.018 | -0.021 | 0.018 | 0.005 | -0.019 | -0.024 | 0.361 (active) | -0.011 | 0.013 | -0.024 | -0.013 | -0.016 | 0.009 | 0.043 | -0.042 | -0.012 | -0.001 | -0.004 | -0.01 | -0.012
PPCDC (UniProt Q96CD2) | -0.08 | 0.034 | -0.053 | -0.037 | -0.054 | -0.082 | -0.027 | -0.051 | 0.032 | -0.023 | -0.176 | 0 | -0.342 (active) | 0.062 | 0.152 | 0 | 0.024 | 0.034 | 0.19 | 0.028
PPIL3 (UniProt Q9H2H8) | -0.105 | -0.044 | 0 | -0.115 | 0.012 | 0.011 | 0.008 | -0.033 | 0.018 | 0.05 | -0.062 | 0.079 | -0.115 | -0.009 | 0.084 | -0.019 | 0 | -0.037 | 0.08 | -0.02
PYURF (UniProt Q96I23) | 0.077 | 0.041 | 0.073 | 0.181 | 0.019 | 0.113 | 0.027 | 0.007 | -0.007 | 0.036 | -0.066 | 0.016 | 0.01 | 0.087 | -0.015 | -0.048 | 0.011 | 0.091 | 0.015 | -0.038
PIM1 isoform 2 (UniProt P11309) | 0.217 | -0.204 | 0.052 | 0.035 | -0.152 | -0.007 | 0.038 | -0.017 | – | – | 0.084 | -0.107 | 0.096 | 0.081 | -0.121 | 0.046 | -0.012 | -0.043 | -0.025 | 0.003
PPP2R3C (UniProt Q969Q6) | -0.018 | -0.145 | -0.046 | 0.072 | 0.081 | 0.105 | 0.013 | 0.069 | -0.23 | 0.048 | -0.029 | – | -0.1 | 0.028 | -0.097 | 0.036 | – | 0.022 | 0.023 | 0.105
PCBP3 (UniProt P57721) | -0.015 | 0.005 | 0.022 | -0.039 | 0.042 | -0.006 | -0.023 | 0.019 | 0.015 | -0.031 | -0.035 | 0.002 | -0.067 | -0.014 | 0.028 | 0.001 | 0.014 | -0.03 | 0.026 | -0.023
PTPN6 isoform 4 (UniProt P29350) | -0.12 | -0.185 | 0.037 | -0.015 | -0.008 | 0.028 | 0.261 | -0.218 | -0.034 | -0.227 | -0.058 | 0.02 | -0.038 | -0.013 | -0.28 | 0 | 0.015 | -0.278 | 0.135 | 0.045
PIK3CG (UniProt P48736) | -0.033 | -0.044 | 0.04 | 0.009 | -0.015 | 0.046 | 0.041 | 0.001 | – | – | – | -0.128 | -0.158 | 0.183 | 0.14 | -0.038 | 0.04 | -0.111 | 0.075 | –
PRRC2A (UniProt P48634) | -0.006 | -0.014 | -0.001 | 0.046 | -0.012 | 0.048 | -0.044 | 0.016 | 0.005 | -0.02 | -0.017 | 0.06 | 0.011 | -0.001 | 0.007 | -0.013 | -0.073 | 0.031 | -0.058 | -0.008
PIK3CD (UniProt O00329) | -0.105 | 0.012 | 0.021 | 0.052 | -0.047 | – | – | -0.027 | 0.027 | -0.043 | 0.142 | -0.037 | 0.035 | 0.477 (active) | 0.389 | – | 0.03 | -0.136 | -0.016 | –
PHKG1 isoform 2 (UniProt Q16816) | -0.057 | 0.053 | 0.929 (active) | 0.196 | -0.118 | 0.123 | -0.078 | -0.185 | 0.763 | -0.166 | – | 0.305 | -0.553 | -0.042 | 0.655 | -0.172 | 0.038 | – | 0.216 | 0.202
POLB (UniProt P06746) | 0.023 | -0.199 | -0.062 | 0.028 | -0.033 | 0.045 | 0.086 | 0.015 | 0 | 0.017 | 0.075 | -0.003 | 0.011 | 0.018 | -0.041 | -0.015 | -0.003 | -0.024 | -0.009 | 0.038
PIP4P2 (UniProt Q8N4L2) | -0.03 | 0.038 | -0.021 | -0.009 | 0.062 | 0 | -0.12 | 0.006 | 0.052 | 0.021 | -0.019 | 0.021 | 0.053 | 0.027 | -0.021 | 0.061 | 0.033 | -0.09 | -0.009 | 0.111
PIP4K2B (UniProt P78356) | 0.223 (active) | 0.008 | -0.014 | 0.031 | -0.065 | 0.062 | -0.093 | -0.036 | -0.028 | 0.033 | 0.044 | -0.019 | 0.01 | 0.006 | 0.029 | -0.029 | -0.001 | 0.164 | -0.067 | 0.013
